Measurements reported in PMC11062922 (Nature Chemical Biology, 2023).
Read-outs that look alike come from different tables or passages of the source.

What was measured:
AAK1 = system: AAK1; parameters: species or system human, MV4-11 + K-562 + COLO205 + SK-N-BE2 + OVCAR-8; details: read-out: apparent Kd, n = 1
CLK1 = system: CLK1; parameters: species or system human, MV4-11 + K-562 + COLO205 + SK-N-BE2 + OVCAR-8; details: read-out: apparent Kd, compound concentrations: 100 nM and 1000 nM (sheet 'Samples'), n = 1
CLK4 = system: CLK4; parameters: species or system human, MV4-11 + K-562 + COLO205 + SK-N-BE2 + OVCAR-8; details: read-out: apparent Kd, compound concentrations: 100 nM and 1000 nM (sheet 'Samples'), n = 1
CSNK2A1;CSNK2A3 = system: CSNK2A1;CSNK2A3; parameters: species or system human, MV4-11 + K-562 + COLO205 + SK-N-BE2 + OVCAR-8; details: read-out: apparent Kd, compound concentrations: 100 nM and 1000 nM (sheet 'Samples'), n = 1
CSNK2A2 = system: CSNK2A2; parameters: species or system human, MV4-11 + K-562 + COLO205 + SK-N-BE2 + OVCAR-8; details: read-out: apparent Kd, compound concentrations: 100 nM and 1000 nM (sheet 'Samples'), n = 1
Q6ZSR9 = Q6ZSR9 (human, UniProt Q6ZSR9); parameters: species or system MV4-11 + K-562 + COLO205 + SK-N-BE2 + OVCAR-8; details: read-out: apparent Kd, n = 1
ABL1 = system: ABL1; parameters: species or system human, MV4-11 + K-562 + COLO205 + SK-N-BE2 + OVCAR-8; details: read-out: apparent Kd, n = 1
ABL2 = system: ABL2; parameters: species or system human, MV4-11 + K-562 + COLO205 + SK-N-BE2 + OVCAR-8; details: read-out: apparent Kd, n = 1
BCR = system: BCR; parameters: species or system human, MV4-11 + K-562 + COLO205 + SK-N-BE2 + OVCAR-8; details: read-out: apparent Kd, n = 1
FYN = system: FYN; parameters: species or system human, MV4-11 + K-562 + COLO205 + SK-N-BE2 + OVCAR-8; details: read-out: apparent Kd, n = 1
GAK = system: GAK; parameters: species or system human, MV4-11 + K-562 + COLO205 + SK-N-BE2 + OVCAR-8; details: read-out: apparent Kd, n = 1
HCK = system: HCK; parameters: species or system human, MV4-11 + K-562 + COLO205 + SK-N-BE2 + OVCAR-8; details: read-out: apparent Kd, n = 1
LCK = system: LCK; parameters: species or system human, MV4-11 + K-562 + COLO205 + SK-N-BE2 + OVCAR-8; details: read-out: apparent Kd, n = 1
PTK6 = system: PTK6; parameters: species or system human, MV4-11 + K-562 + COLO205 + SK-N-BE2 + OVCAR-8; details: read-out: apparent Kd; compound concentrations:100 nM and 1000 nM (sheet 'Samples'); n = 1
RET = system: RET; parameters: species or system human, MV4-11 + K-562 + COLO205 + SK-N-BE2 + OVCAR-8; details: read-out: apparent Kd, n = 1
RIPK2 = system: RIPK2; parameters: species or system human, MV4-11 + K-562 + COLO205 + SK-N-BE2 + OVCAR-8; details: read-out: apparent Kd, n = 1
RIPK3 = system: RIPK3; parameters: species or system human, MV4-11 + K-562 + COLO205 + SK-N-BE2 + OVCAR-8; details: read-out: apparent Kd, n = 1
TNK1 = system: TNK1; parameters: species or system human, MV4-11 + K-562 + COLO205 + SK-N-BE2 + OVCAR-8; details: read-out: apparent Kd, n = 1
YES1 = system: YES1; parameters: species or system human, MV4-11 + K-562 + COLO205 + SK-N-BE2 + OVCAR-8; details: read-out: apparent Kd, n = 1
[1] = compound concentrations:100 nM and 1000 nM (sheet 'Samples')

Sequence of Q6ZSR9 (Q6ZSR9 whole entry, looked up): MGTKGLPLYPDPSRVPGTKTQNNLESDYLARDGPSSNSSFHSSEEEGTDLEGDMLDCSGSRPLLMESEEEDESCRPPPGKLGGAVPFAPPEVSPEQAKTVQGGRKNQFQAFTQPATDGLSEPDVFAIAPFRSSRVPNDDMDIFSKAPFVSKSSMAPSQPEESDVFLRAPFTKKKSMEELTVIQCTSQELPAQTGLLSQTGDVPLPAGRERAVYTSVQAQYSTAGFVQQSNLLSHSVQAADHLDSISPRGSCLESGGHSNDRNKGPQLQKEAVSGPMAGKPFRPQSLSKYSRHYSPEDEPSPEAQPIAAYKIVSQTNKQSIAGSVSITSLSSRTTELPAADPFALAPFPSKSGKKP

Molecule `NC1=NC(=O)/C(=C/c2ccc3ncccc3c2)S1` [RO4569139-000] has a potency estimated from few doses (AAK1; compound concentrations: 100 nM and 1000 nM (sheet 'Samples'), CATDS: 6.8889261451454395E-2) of 1710 nM, a potency estimated from few doses (CLK1; CATDS: 0.136614362929) of 259 nM and a potency estimated from few doses (CLK4; CATDS: 7.4487877667225894E-2) of 1260 nM. The potency estimated from few doses (CSNK2A1;CSNK2A3; CATDS: 0.13735026532766101) was 256 nM, the potency estimated from few doses (CSNK2A2; CATDS: 0.14765038324125301) was 222 nM and the potency estimated from few doses (Q6ZSR9; compound concentrations: 100 nM and 1000 nM (sheet 'Samples'), CATDS: 7.6885749429296102E-2) was 1130 nM.
`CCN(CC)CCOc1ccc(Nc2ncc3cc(-c4c(Cl)cccc4Cl)c(=O)n(C)c3n2)cc1` [SB-601273] gave a potency estimated from few doses (ABL1; [1]) of 72.7 nM, a potency estimated from few doses (ABL2; [1]) of 8.98 nM and a potency estimated from few doses (BCR; [1]) of 5.53 nM. For the same molecule, the potency estimated from few doses (FYN; [1]) was 130 nM, the potency estimated from few doses (GAK; [1]) was 55.4 nM and the potency estimated from few doses (HCK; [1]) was 299 nM. For the same molecule, the potency estimated from few doses (LCK; [1]) was 39 nM, the potency estimated from few doses (PTK6) was 224 nM and the potency estimated from few doses (RET; [1]) was 167 nM. The potency estimated from few doses (RIPK2; [1]) was 19.4 nM, the potency estimated from few doses (RIPK3; [1]) was 765 nM and the potency estimated from few doses (TNK1; [1]) was 631 nM. For the same molecule, the potency estimated from few doses (YES1; [1]) was 80.1 nM.
In the case of `COc1cc(Nc2nccc(N3CCC(NC(=O)c4cccc(C#N)c4)C3)n2)cc(OC)c1OC` (stereo not shown) [GSK1379751A], the potency estimated from few doses (AAK1; compound concentrations: 100 nM and 1000 nM (sheet 'Samples'), CATDS: 0.20949591044902) is reported as 786 nM and the potency estimated from few doses (Q6ZSR9; compound concentrations: 100 nM and 1000 nM (sheet 'Samples'), CATDS: 0.206433255862257) is reported as 810 nM.
`O=C1N=C(NCCc2cccc(F)c2)S/C1=C\c1ccc2ncccc2c1` [RO4508344-000] was tested, and the potency estimated from few doses (AAK1; compound concentrations: 100 nM and 1000 nM (sheet 'Samples'), CATDS: 0.102414054055007) was 806 nM, the potency estimated from few doses (CLK1; CATDS: 0.18459427931802) was 278 nM and the potency estimated from few doses (CLK4; CATDS: 0.11348899784144) was 644 nM. The potency estimated from few doses (CSNK2A1;CSNK2A3; CATDS: 0.10848766260937499) was 709 nM, the potency estimated from few doses (CSNK2A2; CATDS: 0.12392603207531599) was 541 nM and the potency estimated from few doses (Q6ZSR9; compound concentrations: 100 nM and 1000 nM (sheet 'Samples'), CATDS: 9.5289389413805506E-2) was 958 nM.
Work on `Cc1nn(C)c2cc(N(C)c3ccnc(Nc4cccc(S(N)(=O)=O)c4)n3)ccc12.Cl` [GW770220A] yielded a potency estimated from few doses (AAK1; compound concentrations: 100 nM and 1000 nM (sheet 'Samples'), CATDS: 0.34831040930344798) of 632 nM and a potency estimated from few doses (Q6ZSR9; compound concentrations: 100 nM and 1000 nM (sheet 'Samples'), CATDS: 0.39212964610314199) of 507 nM.
For `CC(C)c1cc(-c2ccc3c(N)n[nH]c3c2)nc(N)n1` [GSK2250882A], the potency estimated from few doses (AAK1; [1]) was 838 nM and the potency estimated from few doses (Q6ZSR9; [1]) was 1370 nM.
In the case of `CC(=O)N1CCN(c2ccc(Nc3nccc(-c4sc(C(C)C)nc4-c4cccc(NS(=O)(=O)c5ccccc5)c4)n3)cn2)CC1` [GSK1645872A], the potency estimated from few doses (ABL1; compound concentrations: 100 nM and 1000 nM (sheet 'Samples'), CATDS: 2.9890665121479899E-2) is reported as 746 nM, the potency estimated from few doses (ABL2; compound concentrations: 100 nM and 1000 nM (sheet 'Samples'), CATDS: 6.8030281480511795E-2) is reported as 166 nM and the potency estimated from few doses (BCR; compound concentrations: 100 nM and 1000 nM (sheet 'Samples'), CATDS: 2.6881466096611999E-2) is reported as 991 nM. The potency estimated from few doses (GAK; compound concentrations: 100 nM and 1000 nM (sheet 'Samples'), CATDS: 3.3630312969228401E-2) was 566 nM, the potency estimated from few doses (LCK; compound concentrations: 100 nM and 1000 nM (sheet 'Samples'), CATDS: 2.6338913401390801E-2) was 1050 nM and the potency estimated from few doses (RIPK2; compound concentrations: 100 nM and 1000 nM (sheet 'Samples'), CATDS: 3.4620572917050799E-2) was 532 nM. It also gave a potency estimated from few doses (RIPK3; compound concentrations: 100 nM and 1000 nM (sheet 'Samples'), CATDS: 4.0939196436341502E-2) of 381 nM, a potency estimated from few doses (TNK1; compound concentrations: 100 nM and 1000 nM (sheet 'Samples'), CATDS: 4.1915160463804002E-2) of 364 nM and a potency estimated from few doses (YES1; compound concentrations: 100 nM and 1000 nM (sheet 'Samples'), CATDS: 4.4721674656853803E-2) of 324 nM.
With `CC(C)c1nc(-c2cccc(NS(=O)(=O)c3c(F)cccc3F)c2)c(-c2ccnc(Nc3ccc(N4CCOCC4)nc3)n2)s1.Cl` [GSK1723980B] the potency estimated from few doses (ABL1; compound concentrations: 100 nM and 1000 nM (sheet 'Samples'), CATDS: 2.44032415333994E-2) was 301 nM, the potency estimated from few doses (ABL2; compound concentrations: 100 nM and 1000 nM (sheet 'Samples'), CATDS: 5.9392404533495001E-2) was 61.3 nM and the potency estimated from few doses (BCR; compound concentrations: 100 nM and 1000 nM (sheet 'Samples'), CATDS: 2.01356126413582E-2) was 494 nM. It also gave a potency estimated from few doses (FYN; compound concentrations: 100 nM and 1000 nM (sheet 'Samples'), CATDS: 2.5454703773251201E-2) of 273 nM, a potency estimated from few doses (GAK; compound concentrations: 100 nM and 1000 nM (sheet 'Samples'), CATDS: 7.7994003352353694E-2) of 41.9 nM and a potency estimated from few doses (HCK; compound concentrations: 100 nM and 1000 nM (sheet 'Samples'), CATDS: 2.2853369268103E-2) of 353 nM. The potency estimated from few doses (LCK; compound concentrations: 100 nM and 1000 nM (sheet 'Samples'), CATDS: 3.2406283014168501E-2) was 166 nM, the potency estimated from few doses (RET; compound concentrations: 100 nM and 1000 nM (sheet 'Samples'), CATDS: 3.0852467961072601E-2) was 183 nM and the potency estimated from few doses (RIPK2; compound concentrations: 100 nM and 1000 nM (sheet 'Samples'), CATDS: 1.9945459179113199E-2) was 508 nM. For the same molecule, the potency estimated from few doses (RIPK3; compound concentrations: 100 nM and 1000 nM (sheet 'Samples'), CATDS: 1.9089551984729902E-2) was 580 nM, the potency estimated from few doses (TNK1; compound concentrations: 100 nM and 1000 nM (sheet 'Samples'), CATDS: 4.2309935228441099E-2) was 104 nM and the potency estimated from few doses (YES1; compound concentrations: 100 nM and 1000 nM (sheet 'Samples'), CATDS: 2.9075172405301501E-2) was 206 nM.
With `N#Cc1cnc2cc(-c3cnc(CNCCN4CCOCC4)s3)ccc2c1Nc1ccc(Oc2ccccc2)cc1` [GW664114X] the potency estimated from few doses (ABL1; compound concentrations: 100 nM and 1000 nM (sheet 'Samples'), CATDS: 4.8325821133258902E-2) was 1130 nM, the potency estimated from few doses (FYN; compound concentrations: 100 nM and 1000 nM (sheet 'Samples'), CATDS: 5.3110051753070202E-2) was 831 nM and the potency estimated from few doses (HCK; compound concentrations: 100 nM and 1000 nM (sheet 'Samples'), CATDS: 0.211931822213385) was 69.1 nM. The potency estimated from few doses (LCK; compound concentrations: 100 nM and 1000 nM (sheet 'Samples'), CATDS: 5.7694634687651798E-2) was 657 nM and the potency estimated from few doses (YES1; compound concentrations: 100 nM and 1000 nM (sheet 'Samples'), CATDS: 7.4593421105350805E-2) was 361 nM.
For `Fc1ccc(-c2c(-c3ccncc3)[nH]c3nccnc23)cc1` [RO1155697-000], the potency estimated from few doses (RIPK2; [1]) was 828 nM.
